The values below come from PubChem BioAssay.

A short description of experiment [1]: inhibitors of TNFa-induced NFkB p65 translocation, primary screen, imaging, HUVEC, MLSMR starter and 10KST1 sets (AID 438;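 active = inhibition above 20% together with a positive visual image hit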;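 note: compound added about 3h40 before a 20 min TNFalpha stimulation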;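 for inhibition: signal is the nuclear over cytoplasmic p65 intensity ratio per well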). Conditions: HUVEC TNFa-induced p65 nuclear translocation; cell count: measured here: nuclei count (cytotoxicity indicator), at 2.08 µM; inhibition: at 2 µM, stronger effect = higher value, 0% TNFa-plus-vehicle, 100% no-TNFa wells.
Experiment [2] can be described thus: reduction of polyQ htt aggregates in cells – imaging, exon1htt(103Q)mCFP cells, high-content imaging, primary screen (AID 483;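 active = visual image review flags a hit and inhibition of aggregation exceeds 20%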;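 note: compound exposure lasted 3 days before fixation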;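 for nuclei count: percent of the per-plate median nuclei count of sample wells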). Conditions: exon1htt(103Q)mCFP cell line, aggregate imaging, at 2 µM; inhibition of aggregation: stronger effect = higher value; nuclei count: measured here: cell count, toxicity.
A short description of experiment [3]: endothelial E-selectin expression blockers – imaging, HUVEC, immunofluorescence, MLSMR starter and 10KST1 sets, primary screen (AID 487;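 active = visually confirmed hit in the image check and inhibition above 20%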;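 for inhibition: signal is fraction of cell area covered by stained E-selectin grains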;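 for nuclei count: 100% = median nuclei count of all wells on the same plate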). As to conditions: HUVEC TNFalpha-induced E-selectin immunofluorescence imaging, at 2 µM; inhibition: stronger effect = higher value; nuclei count: measured here: cell number, toxicity.
Experiment [4] has as its target Voltage-gated potassium channel subunit beta-2 (Rattus norvegicus) (UniProt P62483). Kind of experiment: inhibitors of rat Kvbeta2 reductase activity – biochemical, NADPH fluorescence, primary screen (AID 622;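 active = fluorescence slope higher than the sample average by over 3 SD, cut at about -0.22 in these data, passing the limit was not always enough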;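 note: slope of raw intensity against log time taken from 70 to 1610 s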). As to conditions: recombinant KvBeta, 4-cyanobenzaldehyde reduction, at 10 µM, stronger effect = higher value.
Experiment [5] shares this target. In words: enhancers of rat Kvbeta2 NADPH turnover – biochemical, NADPH fluorescence, primary screen (AID 623;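 active = NADPH fluorescence slope more negative than the mean of all samples by about 3 SD, 99.7% confidence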;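 note: fluorescence intensity change per second fitted from 20 to 320 s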). Conditions: Recombinant KvBeta, NADPH fluorescence decrease slope, 10 min; at 10 µM; stronger effect = lower value.
Experiment [6] has as its target Alpha-2C adrenergic receptor (Homo sapiens) (UniProt P18825). Kind of experiment: compounds altering alpha2C-coupled GIRK flux – cell-based, HEK293 alpha2C/GIRK1/2, thallium flux, primary screen (AID 624;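 active = fluorescence slope after compound addition differing from the mean of all screened samples at 99.7% confidence, in either direction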;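 note: slope of fluorescence ratio to pre-addition baseline per second over 15 to 24 s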). As to conditions: thallium flux BTC fluorescence, at 10 µM, actives lie on both sides.
Experiment [7] in a line: blockers of RIG-like receptor reporter activation – cell-based, Sendai virus stimulus, luciferase, 10K MLSCN set, TLR/RLR signaling modifier project, primary screen (AID 602276).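 Note: firefly luciferase from ISG56 promoter only with Renilla not read in this screen; 0% = Sendai virus plus DMSO and 100% = medium plus DMSO without virus.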 Conditions: HEK293 RL24 IRF3 luciferase reporter, at 10 µM, stronger effect = higher value.
The nature of experiment [8]: TLR3 IRF3 reporter activation blockers – cell-based, poly I:C stimulus, luciferase, 10K MLSCN set, primary screen (AID 602277;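 active = inhibition of the reporter signal at or above 50%; inactive = inhibition below 50%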). Conditions: HEK293-TLR3 RL24 IRF3 luciferase reporter, at 10 µM, stronger effect = higher value.

Active and inactive are the calls of the source.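 Rule for the calls, unless noted: active = inhibition at or above 50% at 10 µM; inactive = inhibition below 50%.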

Alpha-2C adrenergic receptor (Homo sapiens), sequence (P18825 whole entry, looked up): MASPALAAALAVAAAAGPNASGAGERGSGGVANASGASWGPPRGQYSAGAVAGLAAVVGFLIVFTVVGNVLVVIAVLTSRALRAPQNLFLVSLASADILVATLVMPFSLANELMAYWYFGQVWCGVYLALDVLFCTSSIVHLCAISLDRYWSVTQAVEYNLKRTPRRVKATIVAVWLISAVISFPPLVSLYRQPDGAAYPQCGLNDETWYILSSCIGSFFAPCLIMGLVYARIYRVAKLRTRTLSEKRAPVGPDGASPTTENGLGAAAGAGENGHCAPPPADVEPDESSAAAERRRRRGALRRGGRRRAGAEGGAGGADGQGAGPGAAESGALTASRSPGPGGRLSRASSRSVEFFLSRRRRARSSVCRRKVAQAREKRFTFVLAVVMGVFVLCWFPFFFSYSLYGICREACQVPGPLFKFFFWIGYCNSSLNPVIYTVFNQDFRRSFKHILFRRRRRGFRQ
Voltage-gated potassium channel subunit beta-2 (Rattus norvegicus), sequence (P62483 whole entry, looked up): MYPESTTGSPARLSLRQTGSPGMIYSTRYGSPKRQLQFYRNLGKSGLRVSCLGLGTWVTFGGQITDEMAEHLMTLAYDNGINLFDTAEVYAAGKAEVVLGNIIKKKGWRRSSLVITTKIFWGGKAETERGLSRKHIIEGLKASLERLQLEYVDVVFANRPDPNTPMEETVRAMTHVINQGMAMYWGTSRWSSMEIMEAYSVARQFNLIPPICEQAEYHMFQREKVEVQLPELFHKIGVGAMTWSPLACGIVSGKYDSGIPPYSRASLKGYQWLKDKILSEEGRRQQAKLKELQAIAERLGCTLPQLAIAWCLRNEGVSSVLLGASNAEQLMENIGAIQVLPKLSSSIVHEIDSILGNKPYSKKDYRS

Consider `COc1cc2c(C#N)c(N3CCN(c4ccccc4OC)CC3)nc(N)c2c(N)n1`, for which the cell count in experiment [1] was determined as 660. Also, the inhibition is 0.7% (inactive) in experiment [1], -76.6% (inactive) in experiment [3], -0.302% (inactive) in experiment [7] and -36.5% (inactive) in experiment [8]. Moreover, the inhibition of aggregation in experiment [2] is -14.7% (inactive). In addition, the nuclei count in experiment [2] was determined as 99.8%; in experiment [3], 109%. Further, the fluorescence slope in experiment [4] is -0.178 (inactive). Besides, the NADPH fluorescence slope in experiment [5] was 1.8e-06 (inactive). For the same compound, in experiment [6], the slope was 0.00562 (inactive).

As for `COc1ccccc1-c1cc2nc(C)c(CCC(=O)NCc3ccco3)c(C)n2n1`, in experiment [1], the cell count amounted to 688. Also, the inhibition in experiment [1] was -7.7% (inactive); in experiment [3] it was -41.8% (inactive); in experiment [7], 18.9% (inactive); in experiment [8], 16.6% (inactive). The inhibition of aggregation in experiment [2] was -15.4% (inactive). Moreover, the nuclei count in experiment [2] is 115%; in experiment [3], 111%. Moreover, the fluorescence slope in experiment [4] is -0.587 (inactive). Also, in experiment [5], the NADPH fluorescence slope was -4.5e-05 (inactive). In addition, in experiment [6], the slope was 0.00963 (inactive).

With `Cc1nccn1CCCN1C(=O)OC2(CCCCC2)C1(C)O` (stereo not drawn), in experiment [1], the cell count worked out at 350. Besides, the inhibition in experiment [1] is -3% (inactive); in experiment [3], -4.4% (inactive); in experiment [7], 4.87% (inactive); in experiment [8] it was 17.2% (inactive). For the same compound, the inhibition of aggregation in experiment [2] was 2.3% (inactive). The results for the nuclei count in experiment [2] and in experiment [3] were 113% and 105%, respectively. The fluorescence slope in experiment [4] was -0.522 (inactive). In addition, in experiment [5], the NADPH fluorescence slope was -3.8e-05 (inactive). For the same compound, the slope in experiment [6] was 0.00543 (inactive).

Turning to `CC1=C(C(N)=O)C(c2ccccn2)n2nc(-c3ccccc3Cl)nc2N1` (stereo not drawn), the cell count in experiment [1] stood at 588. Besides, the inhibition in experiment [1] is -5.4% (inactive); in experiment [3], -11.6% (inactive); in experiment [7], -2.04% (inactive); in experiment [8], 17.2% (inactive). For the same compound, the inhibition of aggregation in experiment [2] is -14.7% (inactive). In addition, the nuclei count in experiment [2] was 104%; in experiment [3] it was 111%. The fluorescence slope in experiment [4] was -0.553 (inactive). The NADPH fluorescence slope in experiment [5] is -3.1e-05 (inactive). Moreover, in experiment [6], the slope was 0.0061 (inactive).

For the compound `O=C(NCc1cccs1)C(Cc1ccccc1)n1cccc1` (stereo not drawn), the cell count in experiment [1] turned out to be 602. For the same compound, the inhibition was -6.3% (inactive) in experiment [1], -25.8% (inactive) in experiment [3], 1.52% (inactive) in experiment [7] and 26.2% (inactive) in experiment [8]. The inhibition of aggregation in experiment [2] is 6.2% (inactive). Besides, the nuclei count in experiment [2] stood at 95.4%; in experiment [3], 115%. The fluorescence slope in experiment [4] was -0.614 (inactive). In experiment [5], the NADPH fluorescence slope was -5.2e-05 (inactive). Also, the slope in experiment [6] was 0.00634 (inactive).

Take `CCOC(=O)N1CCN(Cc2ccccc2F)CC1`: the cell count in experiment [1] stood at 485. Besides, the inhibition is -3.8% (inactive) in experiment [1], -26% (inactive) in experiment [3], 12.5% (inactive) in experiment [7] and 13.4% (inactive) in experiment [8]. The inhibition of aggregation in experiment [2] was 15.1% (inactive). Moreover, the results for the nuclei count in experiment [2] and in experiment [3] were 91.4% and 91.5%, respectively. Further, the fluorescence slope in experiment [4] was -0.581 (inactive). The NADPH fluorescence slope in experiment [5] was -2e-05 (inactive). The slope in experiment [6] is 0.00418 (inactive).

As for `Cc1noc(/C=C/N(C)C)c1S(=O)(=O)N1CCCC(C(=O)N2CCCCC2)C1` (stereo not drawn), the cell count in experiment [1] was determined as 709. The inhibition was 9.1% (inactive) in experiment [1], -79.5% (inactive) in experiment [3], 7.18% (inactive) in experiment [7] and 28.7% (inactive) in experiment [8]. For the same compound, the inhibition of aggregation in experiment [2] was -0.1% (inactive). The nuclei count turned out to be 80.5% in experiment [2] and 117% in experiment [3]. The fluorescence slope in experiment [4] was -0.516 (inactive). Besides, the NADPH fluorescence slope in experiment [5] was -3.8e-05 (inactive). Also, in experiment [6], the slope was 0.00526 (inactive).

Regarding `CCCCOc1ccc(-c2ncc(C(=O)OCC)c(N)n2)cc1`, the cell count in experiment [1] is 377. For the same compound, the inhibition in experiment [1] was 1.6% (inactive); in experiment [3], -71.6% (inactive); in experiment [7] it was 0.257% (inactive); in experiment [8], -34.4% (inactive). The inhibition of aggregation in experiment [2] is 16.9% (inactive). In addition, the results for the nuclei count in experiment [2] and in experiment [3] were 73.4% and 115%, respectively. In experiment [4], the fluorescence slope is -0.452 (inactive). Moreover, the NADPH fluorescence slope in experiment [5] was -4.6e-05 (inactive). Moreover, the slope in experiment [6] was 0.00612 (inactive).

Take `Cc1ccc(C)c(N(CC(=O)NC2CCCC2)C(=O)CCCC(=O)Nc2ccccn2)c1`: the cell count in experiment [1] is 516. Further, the inhibition in experiment [1] was -18.3% (inactive); in experiment [3] it was -50.6% (inactive); in experiment [7], 13.6% (inactive); in experiment [8] it was 27.2% (inactive). For the same compound, the inhibition of aggregation in experiment [2] is 7.5% (inactive). Also, the results for the nuclei count in experiment [2] and in experiment [3] were 93.9% and 95.7%, respectively. In addition, in experiment [4], the fluorescence slope was -0.539 (inactive). Also, in experiment [5], the NADPH fluorescence slope was -4.4e-05 (inactive). Further, the slope in experiment [6] was 0.00581 (inactive).

Consider `COCCOC(=O)c1cc(C(=O)c2cc(F)ccc2O)coc1=N`, for which the cell count in experiment [1] amounted to 473. Also, the inhibition in experiment [1] is -11.2% (inactive); in experiment [3], -92.3% (inactive); in experiment [7], 6.76% (inactive); in experiment [8], 11% (inactive). Also, in experiment [2], the inhibition of aggregation was 8.5% (inactive). Also, the values for the nuclei count in experiment [2] and in experiment [3] were 107% and 115%, respectively. In addition, the fluorescence slope in experiment [4] is -0.597 (inactive). The NADPH fluorescence slope in experiment [5] was -1.1e-05 (inactive). Besides, in experiment [6], the slope was 0.00549 (inactive).

As for `O=C(c1ccc(Br)cc1)N1CCN(S(=O)(=O)c2ccccc2)CC1`, the cell count in experiment [1] worked out at 556. For the same compound, the inhibition in experiment [1] was -5.1% (inactive); in experiment [3], -43.3% (inactive); in experiment [7], -3.58% (inactive); in experiment [8], 20% (inactive). In experiment [2], the inhibition of aggregation was 3.3% (inactive). Besides, the nuclei count was determined as 66.6% in experiment [2] and 106% in experiment [3]. Besides, the fluorescence slope in experiment [4] is -0.588 (inactive). The NADPH fluorescence slope in experiment [5] is -9.2e-07 (inactive). Moreover, in experiment [6], the slope was 0.00631 (inactive).

With `CCCS(=O)(=O)C(=C1Nc2ccccc2N1)S(=O)(=O)CCC`, the cell count in experiment [1] was determined as 543. For the same compound, the inhibition in experiment [1] was -7% (inactive); in experiment [3] it was 0.5% (inactive); in experiment [7], 12.1% (inactive); in experiment [8], 15.8% (inactive). In experiment [2], the inhibition of aggregation is -18.7% (inactive). For the same compound, the figures for the nuclei count in experiment [2] and in experiment [3] were 119% and 75.9%, respectively. Further, the fluorescence slope in experiment [4] is -0.63 (inactive). Moreover, in experiment [5], the NADPH fluorescence slope is -4.3e-05 (inactive). In addition, the slope in experiment [6] is 0.00495 (inactive).

As to `Cc1ccc(-n2c(SCC3CCCCO3)nnc2-c2ccco2)cc1` (stereo not drawn), the cell count in experiment [1] is 573. For the same compound, the inhibition was 0.5% (inactive) in experiment [1], -17.5% (inactive) in experiment [3], 20.5% (inactive) in experiment [7] and 25.2% (inactive) in experiment [8]. Besides, the inhibition of aggregation in experiment [2] is 7.5% (inactive). Besides, the figures for the nuclei count in experiment [2] and in experiment [3] were 86.9% and 102%, respectively. Moreover, in experiment [4], the fluorescence slope was -0.413 (inactive). In addition, the NADPH fluorescence slope in experiment [5] is -4.4e-05 (inactive). Also, the slope in experiment [6] is 0.00422 (inactive).
